Measurements as given in PubChem BioAssay AID1159580 (chemical genetic matrix, 2015).
Out of some 5,500 compounds screened, about 2,000 (36%) were called active. About 18% were inconclusive and are not listed. Rule as the data show it: active = normalized growth mostly below about 0.91 (no sharp cut-off); inconclusive = no clear call, values can overlap the other calls; inactive = mostly above about 0.92. The list shows a part of the results.

Test: chemical genetic growth profiling, strain panel (AID 1159580);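 also: tested at 20 µM; growth read once vehicle control cultures reached saturation at 30 °C; 1 = growth at the plate median or of vehicle wells; lower values mean less growth of the strain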
Conditions: S. cerevisiae deletion strains, growth OD

Measured: normalized growth

CC(=O)OC1CC[C@@]2(C)C(CCC3C2CC[C@]2(C)C(C4=CC(=O)OC4)C(OC(C)=O)CC32O)C1 (stereo not given in full)
active: locus YBR021W, strain FUR4, stronger effect = lower value 0.837
inactive: locus YAL013W, strain DEP1, stronger effect = lower value 0.988 | locus YAL021C, strain ccr4, stronger effect = lower value 0.989 | locus YAL026C, strain drs2, stronger effect = lower value 0.979 | locus YAL030W, strain snc1, stronger effect = lower value 0.998 | locus YBL061C, strain skt5, stronger effect = lower value 0.994 | locus YBR009C, strain hhf1, stronger effect = lower value 1 | locus YBR023C, strain chs3, stronger effect = lower value 0.995 | locus YBR171W, strain sec66, stronger effect = lower value 0.987 | locus YBR229C, strain ROT2, stronger effect = lower value 0.997 | locus YBR231C, strain swc5, stronger effect = lower value 0.979 | locus YBR279W, strain paf1, stronger effect = lower value 0.984 | locus YCL011C, strain gbp2, stronger effect = lower value 0.972 | locus YCL016C, strain dcc1, stronger effect = lower value 0.971 | locus YCL029C, strain bik1, stronger effect = lower value 1.01 | locus YCL069W, strain vba3, stronger effect = lower value 0.999 | locus YCR088W, strain abp1, stronger effect = lower value 0.999 | locus YDL005C, strain med2, stronger effect = lower value 0.972 | locus YDL035C, strain GPR1, stronger effect = lower value 1.01 | locus YDL040C, strain nat1, stronger effect = lower value 0.99 | locus YDL074C, strain BRE1, stronger effect = lower value 0.972 | locus YDL101C, strain DUN1, stronger effect = lower value 1 | locus YDL134C, strain PPH21, stronger effect = lower value 1.03 | locus YDL185W, strain tfp1, stronger effect = lower value 1.02 | locus YDL192W, strain arf1, stronger effect = lower value 1 | locus YDR001C, strain nth1, stronger effect = lower value 0.986 | locus YDR069C, strain doa4, stronger effect = lower value 0.942 | locus YDR101C, strain arx1, stronger effect = lower value 1.01 | locus YDR137W, strain rgp1, stronger effect = lower value 0.986 | locus YDR159W, strain sac3, stronger effect = lower value 1.03 | locus YDR162C, strain NBP2, stronger effect = lower value 1 | locus YDR195W, strain ref2 0.951 | locus YDR297W, strain sur2, stronger effect = lower value 0.989 | locus YDR318W, strain mcm21, stronger effect = lower value 0.992 | locus YDR334W, strain swr1, stronger effect = lower value 0.976 | locus YDR335W, strain msn5, stronger effect = lower value 0.978 | locus YDR388W, stronger effect = lower value 1.01 | locus YDR392W, strain spt3, stronger effect = lower value 1.01 | locus YDR502C, strain sam2, stronger effect = lower value 0.994 | locus YEL003W, strain gim4, stronger effect = lower value 0.988 | locus YEL037C, strain rad23, stronger effect = lower value 0.997 | locus YEL061C, strain CIN8 (second series), stronger effect = lower value 0.985 | locus YEL061C, strain CIN8, stronger effect = lower value 0.997 | locus YER015W, strain faa2, stronger effect = lower value 0.983 | locus YER016W, strain bim1, stronger effect = lower value 0.965 | locus YER110C, stronger effect = lower value 1.01 | locus YER111C, strain swi4, stronger effect = lower value 0.978 | locus YER155C, strain BEM2 (second series), stronger effect = lower value 1.01 | locus YER155C, strain BEM2, stronger effect = lower value 0.996 | locus YER167W, strain BCK2, stronger effect = lower value 0.997 | locus YFR010W, strain ubp6, stronger effect = lower value 1 | locus YGL078C, strain dbp3, stronger effect = lower value 1 | locus YGL086W, strain mad1, stronger effect = lower value 1 | locus YGL167C, strain pmr1, stronger effect = lower value 0.982 | locus YGL173C, strain kem1, stronger effect = lower value 0.987 | locus YGL227W, strain vid30, stronger effect = lower value 0.98 | locus YGL240W, strain doc1, stronger effect = lower value 0.99 | locus YGL248W, strain PDE1, stronger effect = lower value 0.995 | locus YGL253W, strain hxk2, stronger effect = lower value 0.964 | locus YGR135W, strain pre9, stronger effect = lower value 1.01 | locus YGR229C, strain SMI1, stronger effect = lower value 0.976 | locus YGR252W, strain gcn5, stronger effect = lower value 0.993 | locus YHR013C, strain ard1, stronger effect = lower value 0.943 | locus YHR027C, strain rpn1, stronger effect = lower value 0.97 | locus YHR079C, strain IRE1 (second series), stronger effect = lower value 1 | locus YHR094C, strain hxt1, stronger effect = lower value 1 | locus YHR129C, strain ARP1, stronger effect = lower value 1 | locus YHR142W, strain chs7, stronger effect = lower value 0.958 | locus YHR200W, strain rpn10, stronger effect = lower value 1.01 | locus YIL066C, strain RNR3, stronger effect = lower value 1.01 | locus YIL073C, strain SPO22, stronger effect = lower value 1.04 | locus YIL125W, strain kgd1, stronger effect = lower value 1.02 | locus YIR030C, strain dcg1, stronger effect = lower value 1 | locus YJL092W, strain hpr5, stronger effect = lower value 0.986 | locus YJL095W, strain BCK1 (second series), stronger effect = lower value 0.993 | locus YJL095W, strain BCK1, stronger effect = lower value 0.999 | locus YJL115W, strain asf1, stronger effect = lower value 0.959 | locus YJL129C, strain trk1, stronger effect = lower value 0.956 | locus YJL134W, strain LCB3, stronger effect = lower value 0.995 | locus YJL154C, strain vps35, stronger effect = lower value 0.975 | locus YJL164C, strain tpk1, stronger effect = lower value 1 | locus YJL166W, strain qcr8, stronger effect = lower value 0.957 | locus YJL168C, strain set2, stronger effect = lower value 1.01 | locus YJL187C, strain SWE1 (second series), stronger effect = lower value 0.99 | locus YJL187C, strain SWE1, stronger effect = lower value 0.982 | locus YJR075W, strain HOC1, stronger effect = lower value 0.997 | locus YKL009W, strain mrt4, stronger effect = lower value 1.01 | locus YKL068W, stronger effect = lower value 1.01 | locus YKL085W, strain MDH1 (second series), stronger effect = lower value 1.01 | locus YKL085W, strain MDH1, stronger effect = lower value 1.01 | locus YKL160W, strain elf1, stronger effect = lower value 0.975 | locus YKR001C, strain vps1, stronger effect = lower value 1.01 | locus YKR026C, strain gcn3, stronger effect = lower value 0.993 | locus YKR091W, strain srl3, stronger effect = lower value 0.974 | locus YLL001W, strain dnm1, stronger effect = lower value 0.998 | locus YLL026W, stronger effect = lower value 0.983 | locus YLL041C, strain sdh2, stronger effect = lower value 1 | locus YLR027C, strain aat2, stronger effect = lower value 0.983 | locus YLR039C, strain RIC1, stronger effect = lower value 1.02 | locus YLR058C, strain SHM2, stronger effect = lower value 1 | locus YLR102C, strain apc9, stronger effect = lower value 1.01 | locus YLR221C, strain rsa3, stronger effect = lower value 0.997 | locus YLR258W, strain gsy2, stronger effect = lower value 0.979 | locus YLR262C, strain YPT6 (second series), stronger effect = lower value 0.974 | locus YLR262C, strain YPT6, stronger effect = lower value 1.03 | locus YLR268W, strain sec22, stronger effect = lower value 1.01 | locus YLR320W, strain mms22, stronger effect = lower value 1.01 | locus YLR342W, strain FKS1 (second series), stronger effect = lower value 0.986 | locus YLR342W, strain FKS1, stronger effect = lower value 1.01 | locus YLR357W, strain rsc2, stronger effect = lower value 0.967 | locus YLR370C, strain arc18, stronger effect = lower value 0.974 | locus YLR371W, strain rom2, stronger effect = lower value 0.996 | locus YLR384C, strain iki3, stronger effect = lower value 0.971 | locus YLR418C, strain cdc73, stronger effect = lower value 1.03 | locus YML016C, strain PPZ1, stronger effect = lower value 1 | locus YML032C, strain rad52, stronger effect = lower value 1.01 | locus YML120C, strain ndi1, stronger effect = lower value 0.996 | locus YML124C, strain tub3, stronger effect = lower value 1.01 | locus YMR058W, strain fet3, stronger effect = lower value 0.977 | locus YMR078C, strain ctf18, stronger effect = lower value 1.02 | locus YMR125W, strain sto1, stronger effect = lower value 0.977 | locus YMR129W, stronger effect = lower value 0.981 | locus YMR205C, strain PFK2, stronger effect = lower value 0.994 | locus YMR223W, strain ubp8, stronger effect = lower value 1 | locus YMR231W, strain pep5, stronger effect = lower value 0.99 | locus YMR307W, strain GAS1, stronger effect = lower value 1.02 | locus YNL067W, strain RPL9B, stronger effect = lower value 1.01 | locus YNL071W, strain lat1, stronger effect = lower value 0.999 | locus YNL153C, strain GIM3, stronger effect = lower value 1 | locus YNL209W, strain ssb2, stronger effect = lower value 0.996 | locus YNL233W, strain BNI4, stronger effect = lower value 0.989 | locus YNL248C, strain rpa49, stronger effect = lower value 0.946 | locus YNL250W, strain rad50, stronger effect = lower value 1.02 | locus YNL271C, strain bni1, stronger effect = lower value 1.01 | locus YNL298W, strain CLA4, stronger effect = lower value 1.04 | locus YNL307C, strain MCK1, stronger effect = lower value 1.03 | locus YNL322C, strain KRE1 (second series), stronger effect = lower value 0.971 | locus YNR049C, strain mso1, stronger effect = lower value 0.959 | locus YNR052C, strain pop2, stronger effect = lower value 0.999 | locus YOL006C, strain TOP1, stronger effect = lower value 1.04 | locus YOL012C, strain htz1 0.875 | locus YOL147C, strain pex11, stronger effect = lower value 1.01 | locus YOR001W, strain rrp6, stronger effect = lower value 1.03 | locus YOR061W, strain CKA2, stronger effect = lower value 1.01 | locus YOR069W, strain VPS5, stronger effect = lower value 0.999 | locus YOR070C, strain gyp1, stronger effect = lower value 0.995 | locus YOR080W, strain dia2, stronger effect = lower value 0.973 | locus YOR083W, strain WHI5, stronger effect = lower value 0.977 | locus YOR106W, strain vam3, stronger effect = lower value 0.956 | locus YOR136W, strain idh2, stronger effect = lower value 1.02 | locus YOR144C, strain elg1, stronger effect = lower value 1.02 | locus YOR184W, strain ser1, stronger effect = lower value 1.02 | locus YOR265W, strain rbl2, stronger effect = lower value 0.999 | locus YOR270C, strain vph1, stronger effect = lower value 0.965 | locus YOR290C, strain snf2, stronger effect = lower value 0.955 | locus YOR316C, strain cot1, stronger effect = lower value 1.02 | locus YPL051W, strain arl3, stronger effect = lower value 0.98 | locus YPL078C, strain atp4, stronger effect = lower value 0.977 | locus YPL106C, strain sse1, stronger effect = lower value 0.997 | locus YPL240C, strain hsp82, stronger effect = lower value 0.982 | locus YPR119W, strain clb2, stronger effect = lower value 1.01 | locus YPR141C, strain kar3, stronger effect = lower value 1 | locus YPR163C, strain tif3, stronger effect = lower value 1.02 | locus YPR167C, strain met16, stronger effect = lower value 0.999 | strain wtn01, stronger effect = lower value 1.01
